Results from the supplement of paper PMC10849652.
Of roughly 8,800 targets only a part is listed; those with a hit were picked by preference. About 0.5% of all pairs of compound and target were hits.

Columns and labels:
Assay in all cases: log2 fold change, soluble protein after heating vs DMSO (PISA); higher = thermal stabilisation; K562 lysate, 10 uM; active = over 0.2 and 3.5 SD of the protein, either way, in both replicates (recomputed)
erlotinib = compound: C#Cc1cccc(Nc2ncnc3cc(OCCOC)c(OCCOC)cc23)c1 [erlotinib]
How it was run: (§1)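 K562 pellets were dounce-homogenised in PBS pH 7.4 containing 1 mM MgCl2, and the crude extract, at 1 mg/mL protein, was exposed to 10 μM compound for 30 min. Aliquots were heated for 3 min across 48°C-58°C, pooled, brought to 0.5% NP-40 at 4°C and spun at 21,000xg for 90 min, with the supernatant taken as soluble protein. TMTpro 16plex LC-MS/MS with equalised channel sums quantified that protein. Values are log-two fold changes in thermal stability relative to solvent controls, taken from duplicates.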

[1] = compound: C/C(=N\NC(=O)C1=CC(=CC=C1)S(=O)(=O)N2CCOCC2)/C3=C(C=CC(=C3)Cl)O
How it was run: as §1

[2] = compound: C1=CC(=CC=C1C2=NC3=C(N2)C=C(C=C3)C(=O)N)OC4=CC=C(C=C4)Cl
How it was run: as §1

[3] = compound: C1=CC2=C(C=CC(=C2)/C=C\3/C(=O)NC(=NCC4=CC=CS4)S3)N=C1
How it was run: as §1

[4] = compound: C1=CC2=NC=CN=C2C=C1/C=C/3\C(=O)NC(=O)S3
How it was run: as §1

[5] = compound: C1=CC=C(C=C1)C2=NC(=C(N2)C3=CC=NC=C3)C4=CC(=C(C=C4)Cl)O
How it was run: as §1

[6] = compound: C1=CC=C2C(=C1)C3=NNC4=CC=CC(=C43)C2=O
How it was run: as §1

[7] = compound: C1CCN(C1)C(=O)NC2=CC=CC(=C2)NC3=NC=C(C(=N3)NCCC4=CN=CN4)Br
How it was run: as §1

[8] = compound: C1CN(CCC1(CC2=CC=C(C=C2)Cl)N)C3=NC=NC4=C3C=CN4
How it was run: as §1

IRAK-1-4 Inhibitor I = compound: C1COCCN1CCN2C3=CC=CC=C3N=C2NC(=O)C4=CC(=CC=C4)[N+](=O)[O-] [IRAK-1-4 Inhibitor I]
How it was run: as §1

Measured: log2 fold change

CCNY (UniProt Q8ND76)
Sequence of UniProt Q8ND76 (Q8ND76 whole entry, looked up): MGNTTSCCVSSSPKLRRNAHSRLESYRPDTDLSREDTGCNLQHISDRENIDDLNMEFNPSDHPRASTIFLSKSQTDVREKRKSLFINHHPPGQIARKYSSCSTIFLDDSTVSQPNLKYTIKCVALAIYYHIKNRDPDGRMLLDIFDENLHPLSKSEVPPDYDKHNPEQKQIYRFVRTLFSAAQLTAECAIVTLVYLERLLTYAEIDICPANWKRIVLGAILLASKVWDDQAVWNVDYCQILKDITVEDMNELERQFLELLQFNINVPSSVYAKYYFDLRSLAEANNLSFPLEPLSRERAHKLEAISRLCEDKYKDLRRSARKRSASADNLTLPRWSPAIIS
inactive: erlotinib -0.082 | [1] -0.033 | [2] 0.041 | [3] -0.037 | [4] 0.052 | [5] 0 | [6] 0.168 | [7] -0.016 | [8] -0.032 | IRAK-1-4 Inhibitor I 0.063

CDK8 (UniProt P49336)
inactive: erlotinib -0.012 | [1] -0.059 | [2] 0.028 | [3] -0.128 | [4] 0.068 | [5] 0.004 | [6] 0.128 | IRAK-1-4 Inhibitor I 0.029

CASP9 (UniProt P55211)
inactive: erlotinib -0.007 | [1] 0.008 | [2] 0.008 | [3] 0.03 | [4] 0.069 | [5] -0.002 | [6] -0.008 | [7] 0.014 | [8] 0.006 | IRAK-1-4 Inhibitor I 0.034

BLOC1S6 (UniProt Q9UL45)
Sequence of UniProt Q9UL45 (Q9UL45 whole entry, looked up): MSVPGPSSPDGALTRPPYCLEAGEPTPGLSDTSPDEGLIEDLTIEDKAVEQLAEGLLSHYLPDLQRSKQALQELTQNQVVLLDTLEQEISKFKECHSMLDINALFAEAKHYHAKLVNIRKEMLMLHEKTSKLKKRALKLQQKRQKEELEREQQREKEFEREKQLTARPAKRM
inactive: erlotinib -0.008 | [1] 0.007 | [2] 0.029 | [3] 0.027 | [4] 0.001 | [5] 0.002 | [6] -0.004 | [7] 0.093 | [8] -0.01 | IRAK-1-4 Inhibitor I -0.031

ATAD1 (UniProt Q8NBU5)
inactive: erlotinib 0.004 | [1] 0.046 | [2] -0.016 | [3] 0.027 | [4] -0.059 | [5] -0.041 | [6] 0.004 | [7] -0.029 | [8] 0.015 | IRAK-1-4 Inhibitor I 0.063

CASC4 (UniProt Q6P4E1)
inactive: erlotinib -0.005 | [1] 0.004 | [2] -0.035 | [3] 0.003 | [4] -0.049 | [5] -0.02 | [6] -0.119 | [7] -0.013 | [8] 0.047 | IRAK-1-4 Inhibitor I -0.008

CDC42BPA isoform 6 (UniProt Q5VT25)
inactive: erlotinib -0.007 | [1] 0.077 | [2] -0.086 | [3] 0.011 | [4] -0.012 | [5] -0.029 | [6] -0.09 | [7] -0.032 | [8] -0.006 | IRAK-1-4 Inhibitor I -0.038

CCNB2 (UniProt O95067)
Sequence of UniProt O95067 (O95067 whole entry, looked up): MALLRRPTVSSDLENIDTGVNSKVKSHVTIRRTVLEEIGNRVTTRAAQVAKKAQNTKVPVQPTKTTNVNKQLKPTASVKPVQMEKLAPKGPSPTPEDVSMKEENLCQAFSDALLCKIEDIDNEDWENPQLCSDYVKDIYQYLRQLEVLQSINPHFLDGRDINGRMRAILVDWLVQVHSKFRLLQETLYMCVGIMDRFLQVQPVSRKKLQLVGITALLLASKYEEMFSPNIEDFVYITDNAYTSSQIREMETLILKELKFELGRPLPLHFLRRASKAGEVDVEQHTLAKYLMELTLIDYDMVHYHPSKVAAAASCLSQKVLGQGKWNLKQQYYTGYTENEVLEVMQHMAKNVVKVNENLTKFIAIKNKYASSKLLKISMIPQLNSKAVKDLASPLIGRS
inactive: erlotinib 0.037 | [1] 0.038 | [2] 0.075 | [3] -0.061 | [4] -0.008 | [5] 0.008 | [6] -0.125 | [7] -0.02 | [8] 0.027 | IRAK-1-4 Inhibitor I 0.033

CHD4 isoform 2 (UniProt Q14839)
inactive: erlotinib -0.02 | [1] 0.009 | [2] 0.007 | [3] 0.004 | [4] -0.016 | [5] -0.004 | [6] -0.013 | [7] -0.013 | [8] 0.031 | IRAK-1-4 Inhibitor I -0.015

CDK5 (UniProt Q00535)
inactive: erlotinib -0.018 | [1] -0.065 | [2] 0.126 | [3] -0.041 | [4] -0.023 | [5] 0.01 | [7] 0.367 | [8] 0.004 | IRAK-1-4 Inhibitor I 0.033

CHCHD1 (UniProt Q96BP2)
inactive: erlotinib -0.002 | [1] -0.7 | [2] 0.029 | [3] -0.053 | [4] 0.005 | [5] 0.021 | [6] -0.002 | [7] 0.04 | [8] 0.043 | IRAK-1-4 Inhibitor I 0.068

BET1 (UniProt O15155)
inactive: erlotinib 0.025 | [1] -0.092 | [2] -0.059 | [3] 0.033 | [4] 0.08 | [5] 0.033 | [6] -0.015 | [7] 0.039 | [8] 0.018 | IRAK-1-4 Inhibitor I 0.006

C1orf131 isoform 5 (UniProt Q8NDD1)
inactive: erlotinib -0.006 | [1] -0.094 | [2] 0.051 | [3] -0.058 | [5] -0.013 | [6] -0.001 | [7] -0.062 | [8] -0.011 | IRAK-1-4 Inhibitor I 0.067

BMS1 (UniProt Q14692)
inactive: erlotinib -0.029 | [1] -0.089 | [2] -0.027 | [3] 0.028 | [4] -0.046 | [5] 0.034 | [6] 0.039 | [7] 0.006 | [8] 0.01 | IRAK-1-4 Inhibitor I -0.01

BRD3 (UniProt Q15059)
Sequence of UniProt Q15059 (Q15059 whole entry, looked up): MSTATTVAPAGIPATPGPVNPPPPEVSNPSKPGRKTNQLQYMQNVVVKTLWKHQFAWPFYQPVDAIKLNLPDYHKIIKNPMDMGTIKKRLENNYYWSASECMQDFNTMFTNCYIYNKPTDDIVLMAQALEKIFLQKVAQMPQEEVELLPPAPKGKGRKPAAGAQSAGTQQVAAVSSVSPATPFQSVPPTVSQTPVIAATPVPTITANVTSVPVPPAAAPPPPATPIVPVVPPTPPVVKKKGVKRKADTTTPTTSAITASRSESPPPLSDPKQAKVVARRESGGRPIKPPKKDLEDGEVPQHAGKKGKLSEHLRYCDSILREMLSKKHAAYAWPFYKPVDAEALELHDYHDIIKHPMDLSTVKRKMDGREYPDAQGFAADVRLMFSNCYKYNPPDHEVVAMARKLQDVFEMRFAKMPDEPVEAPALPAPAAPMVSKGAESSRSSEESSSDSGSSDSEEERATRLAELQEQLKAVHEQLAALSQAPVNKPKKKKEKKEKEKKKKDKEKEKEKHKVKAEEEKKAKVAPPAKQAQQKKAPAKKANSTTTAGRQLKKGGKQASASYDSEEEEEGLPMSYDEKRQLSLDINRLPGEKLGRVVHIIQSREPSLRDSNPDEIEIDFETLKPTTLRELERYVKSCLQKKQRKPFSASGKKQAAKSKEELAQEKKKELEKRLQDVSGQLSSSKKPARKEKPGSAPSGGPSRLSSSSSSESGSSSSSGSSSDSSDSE
inactive: erlotinib -0.005 | [1] 0.084 | [2] -0.065 | [3] 0.004 | [4] -0.033 | [6] -0.013 | [7] -0.001 | [8] 0.036

CCDC47 (UniProt Q96A33)
inactive: erlotinib 0.02 | [1] 0.003 | [2] -0.071 | [3] 0.009 | [4] 0.022 | [5] -0.03 | [6] -0.093 | [7] -0.007 | [8] 0.024 | IRAK-1-4 Inhibitor I 0.003

CDK11B (UniProt P21127)
inactive: erlotinib 0.01 | [1] 0.025 | [2] -0.029 | [3] 0.008 | [4] -0.018 | [5] 0.017 | [6] -0.049 | [7] -0.016 | [8] -0.003 | IRAK-1-4 Inhibitor I -0.021

ATP2B4 (UniProt P23634)
inactive: erlotinib 0.021 | [1] 0.023 | [2] 0.012 | [3] 0.024 | [4] 0.019 | [5] -0.015 | [6] -0.018 | [7] 0.017 | [8] 0.045 | IRAK-1-4 Inhibitor I -0.028

CDKN1B (UniProt P46527)
Sequence of UniProt P46527 (P46527 whole entry, looked up): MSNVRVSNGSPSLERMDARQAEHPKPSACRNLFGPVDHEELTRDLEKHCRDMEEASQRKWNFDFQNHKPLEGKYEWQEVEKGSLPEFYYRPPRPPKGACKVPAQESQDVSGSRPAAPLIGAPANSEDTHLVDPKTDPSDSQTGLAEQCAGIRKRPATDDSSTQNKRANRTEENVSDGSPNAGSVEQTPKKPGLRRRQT
inactive: erlotinib -0.079 | [1] -0.067 | [2] 0.011 | [3] 0.012 | [4] 0.026 | [5] -0.038 | [6] 0.03 | [7] 0.045 | [8] 0.003 | IRAK-1-4 Inhibitor I -0.086

ATR (UniProt Q13535)
inactive: erlotinib -0.025 | [1] -0.012 | [2] -0.055 | [3] 0.336 | [4] 0.255 | [5] 0.125 | [6] 0.071 | [7] -0.005 | [8] 0.125 | IRAK-1-4 Inhibitor I -0.025

CES2 isoform 4 (UniProt O00748)
Sequence of UniProt O00748 (O00748 whole entry, looked up): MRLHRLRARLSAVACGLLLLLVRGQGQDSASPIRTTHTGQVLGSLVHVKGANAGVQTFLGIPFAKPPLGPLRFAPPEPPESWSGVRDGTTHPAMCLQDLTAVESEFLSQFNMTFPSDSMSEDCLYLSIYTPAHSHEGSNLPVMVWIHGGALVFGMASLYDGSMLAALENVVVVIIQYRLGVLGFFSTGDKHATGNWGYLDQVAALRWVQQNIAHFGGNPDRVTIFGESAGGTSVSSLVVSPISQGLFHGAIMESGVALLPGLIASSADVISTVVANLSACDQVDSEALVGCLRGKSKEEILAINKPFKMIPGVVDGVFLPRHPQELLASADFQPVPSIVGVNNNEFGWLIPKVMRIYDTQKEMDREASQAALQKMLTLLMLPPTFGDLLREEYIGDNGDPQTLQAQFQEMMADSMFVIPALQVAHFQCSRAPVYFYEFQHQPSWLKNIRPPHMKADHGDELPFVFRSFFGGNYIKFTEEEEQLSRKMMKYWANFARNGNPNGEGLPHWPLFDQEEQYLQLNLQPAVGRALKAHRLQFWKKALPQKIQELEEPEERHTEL
inactive: erlotinib -0.014 | [1] 0.006 | [2] -0.012 | [3] 0.041 | [4] -0.035 | [5] 0.087 | [6] -0.067 | [7] 0.053 | [8] -0.031 | IRAK-1-4 Inhibitor I 0.075

BCKDK (UniProt O14874)
inactive: erlotinib -0.041 | [1] -0.168 | [2] -0.007 | [3] 0.062 | [4] -0.007 | [5] -0.053 | [6] 0.01 | [7] -0.041 | [8] 0.045 | IRAK-1-4 Inhibitor I -0.097

CD80 (UniProt P33681)
inactive: erlotinib -0.139 | [1] 0.041 | [2] 0.063 | [3] -0.013 | [5] -0.087 | [6] -0.02 | [7] 0.058 | [8] -0.029 | IRAK-1-4 Inhibitor I 0.096

BCR (UniProt P11274)
Sequence of UniProt P11274 (P11274 whole entry, looked up): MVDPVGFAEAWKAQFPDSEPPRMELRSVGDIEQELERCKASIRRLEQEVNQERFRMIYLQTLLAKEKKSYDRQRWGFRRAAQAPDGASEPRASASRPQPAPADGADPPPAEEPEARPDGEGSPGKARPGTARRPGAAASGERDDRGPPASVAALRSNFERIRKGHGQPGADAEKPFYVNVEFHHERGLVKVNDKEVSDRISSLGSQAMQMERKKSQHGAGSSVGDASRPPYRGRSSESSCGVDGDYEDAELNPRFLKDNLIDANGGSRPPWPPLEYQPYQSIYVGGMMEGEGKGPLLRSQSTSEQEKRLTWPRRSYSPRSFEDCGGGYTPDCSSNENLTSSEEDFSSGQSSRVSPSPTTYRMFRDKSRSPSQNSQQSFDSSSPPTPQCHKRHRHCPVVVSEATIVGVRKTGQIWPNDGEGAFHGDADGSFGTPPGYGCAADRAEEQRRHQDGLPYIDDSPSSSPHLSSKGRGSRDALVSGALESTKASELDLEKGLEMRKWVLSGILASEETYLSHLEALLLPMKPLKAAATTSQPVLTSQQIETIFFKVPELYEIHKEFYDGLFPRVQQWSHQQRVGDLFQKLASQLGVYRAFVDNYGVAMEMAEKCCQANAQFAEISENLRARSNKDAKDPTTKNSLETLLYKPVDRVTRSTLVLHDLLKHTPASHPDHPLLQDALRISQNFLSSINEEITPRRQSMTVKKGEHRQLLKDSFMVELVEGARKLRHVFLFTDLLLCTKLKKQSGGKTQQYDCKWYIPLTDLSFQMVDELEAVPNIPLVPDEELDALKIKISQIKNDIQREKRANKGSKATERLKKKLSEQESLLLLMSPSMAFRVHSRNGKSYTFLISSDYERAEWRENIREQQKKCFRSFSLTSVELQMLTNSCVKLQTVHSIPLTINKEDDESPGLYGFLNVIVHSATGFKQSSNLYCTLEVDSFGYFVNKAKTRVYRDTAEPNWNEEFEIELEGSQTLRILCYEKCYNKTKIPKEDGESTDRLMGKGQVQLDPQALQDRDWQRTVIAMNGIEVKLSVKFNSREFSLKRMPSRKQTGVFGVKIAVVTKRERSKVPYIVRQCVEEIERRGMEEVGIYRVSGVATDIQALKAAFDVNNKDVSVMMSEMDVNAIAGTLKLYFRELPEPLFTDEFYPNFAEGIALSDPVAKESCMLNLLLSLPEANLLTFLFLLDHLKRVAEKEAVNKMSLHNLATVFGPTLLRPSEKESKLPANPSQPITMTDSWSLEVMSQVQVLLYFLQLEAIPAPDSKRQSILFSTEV
inactive: erlotinib -0.006 | [1] 0.037 | [2] 0.047 | [3] 0.012 | [4] -0.01 | [5] 0.004 | [6] -0.052 | [7] -0.025 | [8] -0.011 | IRAK-1-4 Inhibitor I -0.041

CEP41 (UniProt Q9BYV8)
inactive: erlotinib -0.068 | [1] -0.125 | [2] 0.006 | [3] -0.007 | [4] 0.016 | [6] 0.019 | [7] -0.035 | [8] 0.03

CAMK2B (UniProt Q13554)
Sequence of UniProt Q13554 (Q13554 whole entry, looked up): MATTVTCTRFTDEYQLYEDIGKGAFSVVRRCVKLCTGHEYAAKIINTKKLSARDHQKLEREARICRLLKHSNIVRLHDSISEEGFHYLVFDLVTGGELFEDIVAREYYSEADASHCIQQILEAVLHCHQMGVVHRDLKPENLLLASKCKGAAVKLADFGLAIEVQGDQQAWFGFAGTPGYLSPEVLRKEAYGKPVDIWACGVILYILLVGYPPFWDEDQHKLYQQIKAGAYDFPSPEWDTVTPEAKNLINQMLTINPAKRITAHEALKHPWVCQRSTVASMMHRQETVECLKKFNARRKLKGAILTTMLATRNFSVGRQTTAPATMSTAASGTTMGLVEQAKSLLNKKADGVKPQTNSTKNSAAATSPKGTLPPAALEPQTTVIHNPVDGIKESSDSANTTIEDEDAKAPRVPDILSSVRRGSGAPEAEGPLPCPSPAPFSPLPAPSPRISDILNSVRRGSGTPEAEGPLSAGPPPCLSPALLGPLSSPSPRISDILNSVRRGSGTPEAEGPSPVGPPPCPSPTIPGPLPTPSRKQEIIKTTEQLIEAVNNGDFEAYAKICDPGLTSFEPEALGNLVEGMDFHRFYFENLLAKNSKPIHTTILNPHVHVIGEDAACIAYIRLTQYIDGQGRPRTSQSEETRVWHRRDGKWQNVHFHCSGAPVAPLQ
inactive: erlotinib 0.037 | [1] 0.086 | [2] -0.067 | [3] -0.039 | [4] -0.068 | [5] -0.069 | [7] 0.011 | [8] -0.034 | IRAK-1-4 Inhibitor I 0.087

CDCA8 (UniProt Q53HL2)
Sequence of UniProt Q53HL2 (Q53HL2 whole entry, looked up): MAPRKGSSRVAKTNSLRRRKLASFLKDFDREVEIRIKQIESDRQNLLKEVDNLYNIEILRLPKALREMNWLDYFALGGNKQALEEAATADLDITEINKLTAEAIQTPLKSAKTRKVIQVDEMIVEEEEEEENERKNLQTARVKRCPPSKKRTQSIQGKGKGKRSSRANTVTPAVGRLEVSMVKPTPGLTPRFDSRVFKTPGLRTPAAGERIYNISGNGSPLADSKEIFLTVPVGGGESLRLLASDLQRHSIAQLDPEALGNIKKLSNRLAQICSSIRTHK
inactive: erlotinib 0.112 | [1] 0.054 | [2] 0.009 | [3] -0.071 | [4] -0.12 | [6] -0.246 | [7] -0.01 | [8] -0.054

C3orf33 (UniProt Q6P1S2)
Sequence of UniProt Q6P1S2 (Q6P1S2 whole entry, looked up): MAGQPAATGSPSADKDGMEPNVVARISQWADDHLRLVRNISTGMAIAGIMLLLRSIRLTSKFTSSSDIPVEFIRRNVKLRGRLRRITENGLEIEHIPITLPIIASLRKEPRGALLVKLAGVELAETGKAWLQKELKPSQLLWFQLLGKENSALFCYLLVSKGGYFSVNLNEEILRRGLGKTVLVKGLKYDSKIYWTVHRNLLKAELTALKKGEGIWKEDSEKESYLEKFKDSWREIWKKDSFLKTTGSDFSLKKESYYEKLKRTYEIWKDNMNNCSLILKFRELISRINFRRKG
inactive: erlotinib 0.195 | [1] -0.205 | [2] 0.209 | [3] -0.124 | [4] 0.068 | [5] 0.032 | [6] 0.123 | IRAK-1-4 Inhibitor I -0.281

CCDC51 (UniProt Q96ER9)
inactive: erlotinib 0.03 | [1] -0.08 | [2] -0.047 | [3] -0.024 | [4] -0.005 | [5] 0.067 | [6] -0.07 | [7] 0.005 | [8] 0.029 | IRAK-1-4 Inhibitor I -0.041
